Screens as filed in PubChem BioAssay.
LMP1 NFkB inh: EBV LMP1-driven NF-kappaB luciferase reporter inhibitors, primary screen, cell-based, luminescence, single point; LMP1-induced NF-kappaB luciferase reporter cells; inhibition, % at 12.5 µM; 350,000 compounds, 0.69% hits; in the data active = inhibition above about 41%; inconclusive = no clear call, values can overlap the other calls
MITF TRPM1 inh: inhibitors of MITF-dependent TRPM1 promoter reporter, primary screen, cell-based, SK-MEL-5, single point, luciferase. 330,000 compounds, 0.83% hits. inhibition, % at 12.5 µM. SK-MEL-5 TRPM1 promoter luciferase, 24 h;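 active = mean inhibition across replicates of 60% or more, whatever share of single replicates reaches that level; inconclusive = some that reach 60%, reason not given; inactive = mean inhibition across replicates below 60%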
TWEAK-Fn14 inh: inhibitors of TWEAK-Fn14 signaling, primary screen, luciferase reporter cells, uHTS | 360,000 compounds, 2% hits | TWEAK-stimulated Fn14 reporter cells, luciferase luminescence, 8 h | inhibition, % at 10 µM; in the data active = inhibition above about 50%
HIF-2a block: HIF-2a reporter inhibitors, primary screen, luminescence, 786-0 RCC cells; 786-0 RCC cells HIF-2a reporter, luciferase luminescence, overnight; inhibition, % at 18.8 µM; 360,000 compounds, 0.72% hits; AID 624352, 2012;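 active = inhibition of the luminescence signal of 40% or more relative to plate controls, in a single-dose primary screen at 18.75 µM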
Peg3 prom inh: Peg3 promoter-driven luciferase inhibitors, primary screen, cell-based, HeLa, luciferase luminescence. HeLa PEG-Prom luciferase reporter, overnight. inhibition, % at 20 µM. 360,000 compounds, 1.7% hits. AID 588405, 2011;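 active = inhibition of at least 50% at 20 µM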
TROY NFkB inh: inhibitors of TROY-driven NF-kB signaling, primary screen, Q293 LMP1-TROYcd cells, NF-kB luciferase, uHTS; Q293 LMP1-TROYcd NF-kB luciferase reporter, 4 h; inhibition, % at 10 µM; 360,000 compounds, 0.98% hits; AID 1347056, 2019;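 active = compounds whose plate-normalised and pattern-corrected inhibition of the luciferase reporter signal at the single screening dose is 50% or more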
Mdm2 MdmX conf: retested Mdm2-MdmX interaction blockers, confirmation, cell-based, luminescence, single concentration, set 2; shares compounds with HIF-2a block; SaOS-2 split-luciferase Mdm2/MdmX complementation; inhibition, % at 8 µM; 740 compounds, 99% hits;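 active = mean inhibition of the luminescence signal across two replicates at or above 26 percent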
Target sequence (O15151 whole entry, looked up): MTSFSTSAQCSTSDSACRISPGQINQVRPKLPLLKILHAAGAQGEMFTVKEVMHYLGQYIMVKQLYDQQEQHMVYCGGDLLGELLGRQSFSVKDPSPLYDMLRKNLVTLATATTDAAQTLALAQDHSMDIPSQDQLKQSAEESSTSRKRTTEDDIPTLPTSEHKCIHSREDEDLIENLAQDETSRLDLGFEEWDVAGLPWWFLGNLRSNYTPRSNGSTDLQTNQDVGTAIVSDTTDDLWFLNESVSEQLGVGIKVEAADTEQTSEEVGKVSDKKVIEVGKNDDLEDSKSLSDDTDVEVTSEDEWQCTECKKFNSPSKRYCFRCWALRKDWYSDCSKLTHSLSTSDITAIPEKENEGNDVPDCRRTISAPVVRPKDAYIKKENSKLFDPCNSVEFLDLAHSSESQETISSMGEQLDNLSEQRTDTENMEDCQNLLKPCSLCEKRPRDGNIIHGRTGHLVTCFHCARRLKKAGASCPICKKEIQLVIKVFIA
Target sequence (Q00987 whole entry, looked up): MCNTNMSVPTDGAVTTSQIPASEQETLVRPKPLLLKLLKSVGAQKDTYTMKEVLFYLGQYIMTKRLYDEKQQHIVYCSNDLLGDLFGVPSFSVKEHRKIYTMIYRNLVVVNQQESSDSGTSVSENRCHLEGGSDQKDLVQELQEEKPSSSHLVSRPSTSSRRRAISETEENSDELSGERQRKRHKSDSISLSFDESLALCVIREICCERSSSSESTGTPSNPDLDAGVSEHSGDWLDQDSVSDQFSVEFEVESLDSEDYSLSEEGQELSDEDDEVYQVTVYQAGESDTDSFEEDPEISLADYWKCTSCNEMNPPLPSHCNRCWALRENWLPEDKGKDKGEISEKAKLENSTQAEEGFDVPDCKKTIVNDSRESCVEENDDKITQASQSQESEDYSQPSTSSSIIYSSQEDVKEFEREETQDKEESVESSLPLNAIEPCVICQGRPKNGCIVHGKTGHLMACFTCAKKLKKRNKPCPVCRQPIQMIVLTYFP
HIF-2a conf: HIF-2a reporter inhibitor retest, confirmation, luminescence, 786-0 RCC cells | HIF-2a luciferase reporter luminescence, overnight | 1,800 compounds, 56% hits | shares compounds with HIF-2a block | inhibition, % at 18.8 µM;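 active = mean inhibition across four replicates of at least 40 percent at the single tested concentration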
HIF-1a cs: HIF-1a luciferase reporter signal reduction – MiaPaCa-2 cells, single concentration, counter-screen for HIF-2a inhibitor project, confirmation. AID 651589, 2012. MiaPaCa-2 HIF-1a luciferase reporter, desferoxamine, overnight. inhibition, % at 18.8 µM. shares compounds with HIF-2a block. 1,800 compounds, 72% hits;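 active = mean inhibition of the reporter signal across four replicates at the single tested dose of 50% or more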
Large screens that a line does not name were inactive (follow-up assays come after a bar, where shown). An excerpt weighted towards active compounds, which were near 4% of everything screened.

COc1cc(/C=C2/CCCC(C(=O)C(F)(F)F)=C2O)ccc1O	none
CC(=O)OCCNc1cc(Sc2nc3ccccc3[nH]2)c2nonc2c1[N+](=O)[O-]	MITF TRPM1 inh 80.3, HIF-2a block 95.2, Peg3 prom inh 113.4 | HIF-2a conf 77.5 | HIF-1a cs 71.0
CN1CCN(c2ccc(NC(=O)c3ccc([N+](=O)[O-])o3)cc2Cl)CC1	MITF TRPM1 inh 78.7, HIF-2a block 57.4, Peg3 prom inh 100.1 | HIF-2a conf 55.8 | HIF-1a cs 58.8
CC1(C(=O)NS(=O)(=O)c2cccc(Cl)c2)CCN1C(=O)c1cccc2ccccc12 (stereo not drawn)	none (no result: LMP1 NFkB inh, MITF TRPM1 inh)
Cc1nc2ccccn2c1C(=O)N/N=C/c1ccc(CNC(=O)C(=O)Nc2ccccc2)o1	none
Nc1nnnn1/N=C/C(Br)=C/c1ccccc1	MITF TRPM1 inh 85, TWEAK-Fn14 inh 75, HIF-2a block 83, Peg3 prom inh 114 | Mdm2 MdmX conf 103 | HIF-2a conf inactive | HIF-1a cs 104
Cn1nnnc1Sc1ncnc2scc(-c3ccc[nH]3)c12	MITF TRPM1 inh 84, TWEAK-Fn14 inh 70, HIF-2a block 72 | HIF-2a conf 41 | HIF-1a cs 100
COc1ccccc1NC(=O)COc1ccc(/C=N/NC(=O)CSCc2cc(C)cc(C)c2)cc1	none
O=C(NNc1nc(-c2ccccc2)cs1)c1ccccc1	none
CCCNC(=O)N(C)C[C@H]1Oc2ncc(Br)cc2C(=O)N([C@H](C)CO)C[C@H]1C	none (no result: MITF TRPM1 inh)
CCOc1ccccc1C(=O)Nc1ccc2nc(N3CCN(c4ncccn4)CC3)cc(C)c2c1	none (no result: LMP1 NFkB inh, MITF TRPM1 inh, TWEAK-Fn14 inh, HIF-2a block, Peg3 prom inh, TROY NFkB inh) | Mdm2 MdmX conf 98
COc1ccc(C(=O)NCCC2=CCCCC2)cc1OC	none
O=C(Cc1ccc(Cl)cc1)NCCc1cnc[nH]1	none
O=C(CCCSc1nc2ccccc2s1)NC1=NCCS1	HIF-2a block 72 | HIF-2a conf 85 | HIF-1a cs inactive
Cc1ccc(S(=O)(=O)N2CCC(C(=O)N3CCCC3C(=O)N[C@@H](CC(C)C)C(=O)NCC(N)=O)CC2)cc1 (stereo partly drawn)	none (no result: MITF TRPM1 inh)
O=C(Nc1ccc(N2CCOCC2)c(Cl)c1)c1ccc([N+](=O)[O-])o1	MITF TRPM1 inh inconclusive, HIF-2a block 81.4, Peg3 prom inh 105.9 | HIF-2a conf inactive | HIF-1a cs 77.1
CCOC(=O)/C(=C\c1ccccc1)C(=O)c1cc(C(C)=O)c(Nc2ccccc2)s1	LMP1 NFkB inh 53, TWEAK-Fn14 inh 70, HIF-2a block 95, Peg3 prom inh 104 | HIF-2a conf 88 | HIF-1a cs 107
O=C(N/N=C/c1ccc[nH]1)c1ccc(O)cc1	none
CC(C)(C)c1ccc(/C=C/C(=O)NCCCN2CCOCC2)cc1	HIF-2a block 48 | HIF-2a conf inactive | HIF-1a cs inactive
CC(C)(C)c1cc(C(c2cccnc2)N2CCN(CCO)CC2)cc(C(C)(C)C)c1O (stereo not drawn)	MITF TRPM1 inh 79, HIF-2a block 89, Peg3 prom inh 104 | Mdm2 MdmX conf 103 | HIF-2a conf 80 | HIF-1a cs 75
Cc1ccc(NC(=O)CSc2nc3ccccc3c(=O)n2CCCN2CCCCC2)cc1Cl	Peg3 prom inh 114 | Mdm2 MdmX conf 103
COc1ccc(/C=C(\C#N)C(=O)N2COCC2(C)C)cc1	none
Cc1ccc2nsnc2c1NS(=O)(=O)c1c(C)ccc2nsnc12	none
O=C(Nc1cccc(-c2ccc(N3CCCCC3)nn2)c1)c1ccc(Br)o1	none
